TGFb inhibitor: qHTS for Inhibitors of TGF-b; HepG2 CAGA-GFP TGF-b/SMAD3 reporter, GFP fluorescence, 18 h; TGF-beta stimulated, 500 pg/mL final; Potency, µM (titrated, usually from 46.1 µM), without a hit: at the highest dose activity, negative = inhibition, usual class: inhibitors; 410,000 compounds, 1.2% hits; also: potency is read from the fitted curve at half-maximal effect; % is scaled to controls: 0 for no effect and ±100 for the full control effect; nearly all actives have a fitted effect of over 65% in size
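Read-out: total well GFP (ex488/em500-530) summed from mean per-cell fluorescence. Cells: HEPG2 CAGA-GFP, 1% FBS DMEM, 18 h at 37 degrees C with 500 pg/mL final TGF-beta. Unstimulated wells served as the full-inhibition control; stimulated DMSO wells = 0%.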
DT40 TDP1 CPT: qHTS for Inhibitors of human tyrosyl-DNA phosphodiesterase 1 (TDP1): qHTS in cells in presence of CPT; chicken DT40 Tdp1-/-;hTDP1 cells + 20 nM CPT, ATP luminescence, 48 h; Potency, µM (series often up to 46.2 µM), without a hit: top-dose activity change, negative = growth inhibition, hits mostly inhibitors; 420,000 compounds, 12% hits; AID 686979, 2013; also: potency is read from the fitted curve at half-maximal effect; % is scaled to controls: 0 for no effect and ±100 for the full control effect; nearly all actives have a fitted effect of over 55% in size
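Chicken DT40 Tdp1-/- cells complemented with human TDP1, 400 cells/well, exposed to compounds plus 20 nM camptothecin for at least 48 h at 37 C; viability read as ATP content by CellTiter-Glo luminescence.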
IL1B secr inh: qHTS for Inhibitors of Inflammasome Signaling: IL-1-beta AlphaLISA Primary Screen. THP-1 LPS/ATP IL-1B secretion, AlphaLISA, 16 h; stronger effect = lower value. 360,000 compounds, 4.7% hits. activity change, % at 57.5 µM; in the data active = activity change below about -50%; inconclusive = mostly about -30% to -49%; also: % is scaled to controls: 0 for no effect and ±100 for the full control effect
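Secreted IL-1B measured by AlphaLISA bead assay after 16 h compound exposure of THP-1 cells; compounds (final up to 57.5 uM) added 1 h before LPS (250 ng/mL) and ATP (1.25 mM) stimulation; lower signal means less secretion.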
TDP1 cell noCPT: qHTS for Inhibitors of human tyrosyl-DNA phosphodiesterase 1 (TDP1): qHTS in cells in absence of CPT; DT40 Tdp1-/- hTDP1 cells, no CPT, ATP luminescence, 48 h; Potency, µM (doses to about 46.2 µM), inactives show at the highest dose activity change, negative = growth inhibition, usual class: inhibitors; 420,000 compounds, 15% hits; AID 686978, 2013; also: potency is read from the fitted curve at half-maximal effect; % is scaled to controls: 0 for no effect and ±100 for the full control effect; nearly all actives have a fitted effect of over 55% in size
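A cellular qHTS used chicken DT40 cells lacking endogenous Tdp1 but carrying stably transfected human TDP1. Compounds were applied without camptothecin, and cell growth kinetics were judged by ATP-dependent luminescence after ≥48 hr.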
TDP1 inh: qHTS Assay for Inhibitors of Tyrosyl-DNA Phosphodiesterase (TDP1); 350,000 compounds, 0.28% hits; Tyrosyl-DNA phosphodiesterase 1 (Homo sapiens), Q9NUW8; recombinant TDP1, AlphaScreen DNA substrate cleavage; Potency, µM (doses to about 130 µM), without a hit: at the top dose activity change, negative = inhibition, most hits filed as inhibitors; also: potency is read from the fitted curve at half-maximal effect; % is scaled to controls: 0 for no effect and ±100 for the full control effect; nearly all actives have a fitted effect of over 40% in size
Target sequence (Q9NUW8 whole entry, looked up): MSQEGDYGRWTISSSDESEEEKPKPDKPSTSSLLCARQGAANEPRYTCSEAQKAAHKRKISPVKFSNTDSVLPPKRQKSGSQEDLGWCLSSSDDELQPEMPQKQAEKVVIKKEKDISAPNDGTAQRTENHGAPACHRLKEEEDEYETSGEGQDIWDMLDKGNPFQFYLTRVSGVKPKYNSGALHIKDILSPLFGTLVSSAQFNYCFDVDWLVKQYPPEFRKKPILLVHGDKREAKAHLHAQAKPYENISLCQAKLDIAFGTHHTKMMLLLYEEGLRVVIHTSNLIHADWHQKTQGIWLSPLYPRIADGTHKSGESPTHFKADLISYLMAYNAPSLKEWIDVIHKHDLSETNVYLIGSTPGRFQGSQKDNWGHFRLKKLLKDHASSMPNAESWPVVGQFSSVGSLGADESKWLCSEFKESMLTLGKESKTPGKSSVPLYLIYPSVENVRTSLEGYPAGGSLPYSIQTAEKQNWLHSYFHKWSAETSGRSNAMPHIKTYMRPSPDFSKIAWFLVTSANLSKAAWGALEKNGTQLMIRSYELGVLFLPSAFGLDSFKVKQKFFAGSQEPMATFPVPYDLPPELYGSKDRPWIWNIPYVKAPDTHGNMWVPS
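Recombinant human Tdp1 (E. coli-expressed, 1 nM final) preincubated with compounds 15 min at room temperature, then 5'-biotin/3'-phosphotyrosine-FITC DNA substrate (15 nM final) added for 5 min. AlphaScreen beads (10 ug/ml final) added 10 min; cleavage lowers signal.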
HepG2 tox: qHTS for Inhibitors of TGF-b: Cytotox Counterscreen. HepG2 CAGA-GFP viability, ATP luminescence, 18 h. Potency, µM (titrated, usually from 46.1 µM), for inactives: at the top dose activity change, negative = cytotoxicity, actives largely listed as cytotoxic. 410,000 compounds, 0.76% hits; also: potency is read from the fitted curve at half-maximal effect
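CellTiter-Glo luminescence gave cytotoxicity after 18 hours at 37 degrees C. The cells were HepG2 CAGA-GFP in 1% FBS DMEM, stimulated with 500 pg/mL TGF-beta after compound addition. %Activity was normalised to no-cell wells (complete cell-killing) and DMSO (no toxicity), and curves were fitted and classified.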
* marks the source's active call; other numbers are inactive results; ? = inconclusive; . = not tested or not shown; [ ] = remark or other dose. A selection: hits, their analogues and other compounds. The true share with any hit is near 19%. Unless noted, calls follow the shape of the dose curve; as a rule, active = well fitted curve in the direction sought with a large enough effect; inconclusive = small, poorly fitted or top-dose-only effect, or another doubt; inactive = no such curve, though single readings can be large; an effect the other way counts as inactive or inconclusive.

SMILES	TGFb inhibitor	DT40 TDP1 CPT	IL1B secr inh	TDP1 cell noCPT	TDP1 inh	HepG2 tox
O=C(NNc1ccc([N+](=O)[O-])cc1[N+](=O)[O-])c1ccco1	?	14.6µM*	-61.9*	20.6µM*	9.1%	-33.5%
C=C(C)COc1ccc(-c2ncncc2-c2ccc(Br)cc2)c(O)c1	?	-0.6%	-7.9	-28.5%	.	-21.9%
CN(C)c1ccc(/C=C/c2ccnc3ccccc23)cc1Cl	-17.1%	?	.	10µM*	.	-24.7%
CCCOc1ccc(C(O)(CCC)CCN2CCCCC2)cc1 (centres undefined)	-17.3%	20.6µM*	-9.7	23.1µM*	0.0%	-16.8%
Cc1cc(C(=O)N2CCCC(N3CCN(c4ccc(F)cc4)CC3)C2)c(C)o1 (centres undefined)	-18.6%	23.1µM*	-9.8	18.4µM*	5.9%	-8.6%
CCOc1ccc2[nH]c(=O)c(C(c3nnnn3Cc3ccco3)N3CCC(C)CC3)cc2c1 (centres undefined)	-5.5%	-78.7%	-4.6	25.9µM*	0.0%	0.2%
Cc1cc(C)n(-c2nc(NCCC(C)C)c3c4c(sc3n2)COC(C)(C)C4)n1	-1.8%	9.2µM*	-1.7	16.4µM*	-0.5%	-6.7%
Cc1cccc(C)c1NC(=O)C(C1CC1)n1c(=O)c(-c2cc3ccccc3[nH]2)nc2ccccc21 (centres undefined)	.	?	-6.9	?	.	.
CCCCOC(=O)c1ccc(NC(=O)Cc2coc3c(C)c(C)ccc23)cc1	?	?	.	?	1.2%	-57.6%
COc1ccc(C(=O)N/N=C/c2ccc(OC(=O)c3ccccc3)cc2)cc1	-0.3%	-12.1%	-8.0	-16.2%	1.2%	-15.8%
CCOC(=O)C1(C)CCCCCN1C(=O)c1snnc1C (centres undefined)	18.7%	4.5%	35.3	3.2%	.	-2.5%
Cc1nn(-c2ccccc2)c(C)c1NC(=O)COC(=O)Cc1cccc(C(F)(F)F)c1	10.8%	-0.6%	1.3	2.0%	.	10.1%
CCOc1ccc(/C=C2\SC(N3CCCCC3)=NC2=O)cc1	8.7%	6.51µM*	10.6	2.91µM*	.	-22.3%
COc1ccc(C)cc1NC(=O)N1CCN(S(=O)(=O)c2ccc3c(ccn3C)c2)CC1	-9.7%	.	.	.	8.9%	-1.4%
CC(=O)OC(C)(C)C1Cc2cc3ccc(=O)oc3cc2O1 (centres undefined)	6.5%	-14.1%	1.6	16.4%	-6.1%[56.1 µM]	8.5%
N#C/C(=C/c1ccccc1OCc1ccc(F)cc1)c1ccc(C(=O)O)cc1	2.4%	-9.1%	45.2	10.6%	.	-1.2%
CCOC(=O)COc1ccc2c(C)c(CCN(CC)CC)c(=O)oc2c1	.	6.5%	.	-3.4%	.	.
O=C(CCCCCNC(=O)N1CCn2c1nc1ccccc12)N[C@H](Cc1ccccc1)C(=O)O	23.9%	-2.1%	9.1	1.8%	.	-1.0%
COC(=O)C1=CN(c2ccc(F)cc2)C=C(C(=O)OC)C1c1cccc([N+](=O)[O-])c1	10.3%	-24.7%	-0.7	25.9µM*	.	12.7%
COc1cccc(C(C)NC(=O)Nc2cccc(C(F)(F)F)c2)c1 (centres undefined)	?	20.6µM*	5.9	10.3µM*	-3.8%	-35.1%
C=CC1=C(C)/C(=C/c2[nH]c(Cc3[nH]c(/C=C4\NC(=O)C(C)=C4C=C)c(C)c3CCC(=O)O)c(CCC(=O)O)c2C)NC1=O	.	-48.5%	.	-13.6%	.	.
